From PubChem BioAssay (NCATS)
Several values for one entry are separate records, joined by “and”; a condition that tells them apart may be missing. Identical values can stand only once. Records with an inconclusive call do not appear. Activity calls are given as the source filed them. Unless noted, calls come from the whole dose curve; as a rule, active = well fitted curve in the direction sought with a large enough effect; inconclusive = small, poorly fitted or top-dose-only effect, or another doubt; inactive = no such curve, though single readings can be large; an effect the other way counts as inactive or inconclusive.

Columns and labels:
[1] = Cellular Toxicity (caspase-3) HepG2 (AID 654);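 note: cells exposed to compound for 16 hours before reading; 0% = DMSO alone and 100% = caspase signal from 100 µM tamoxifen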
How it was run: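 Cells plated 5 hr at 37 °C, compound added, incubated 16 hr at 37 °C. Caspase-Glo 3/7 reagent followed, 20 min at room temperature, then luminescence read. Activation scored as signal increase; AC50 from Hill fit.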

[2] = Cellular Toxicity (caspase-3) HUV-EC-C (AID 656);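 note: 0% = DMSO basal and 100% = 100 µM tamoxifen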
How it was run: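 Concentration-dependent caspase 3/7 induction was assessed in HUV-EC-C cells exposed for 16 hours. Data scaled between DMSO and tamoxifen (100 uM) controls.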

[3] = Cellular Toxicity (caspase-3) BJ (AID 658);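 note: 0% = DMSO basal and 100% = 10 µM staurosporine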
How it was run: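 BJ human foreskin fibroblasts, 1000 cells/well, treated 16 hours at 37 °C in complete medium; caspase 3/7 activity by Caspase-Glo luminescence after 1 hr at room temperature. Normalized to DMSO and 10 uM staurosporine; AC50 from Hill fits.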

[4] = Cellular Toxicity (caspase-3) MRC-5 (AID 659);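 note: 0% = DMSO basal and 100% = 10 µM staurosporine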
How it was run: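 MRC-5 human normal lung fibroblasts, 1500 cells/well, treated 16 h at 37 °C in complete medium. Caspase 3/7 measured by Caspase-Glo luminescence after 1 h at room temperature. Normalized to DMSO and 10 uM staurosporine; AC50 from Hill fit.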

[5] = Cellular Toxicity (caspase-3) Mesangial (AID 660);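 note: combined caspase 3 and 7 activity read by Caspase-Glo luminescence; cells exposed to compound for 16 h before the caspase read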
How it was run: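 Mesangial cells, 1000/well, 5 h settle at 37 °C; compound 16 h, 37 °C; Caspase-Glo 3/7 reagent 20 min RT; luminescence. Norm.: DMSO = 0%, tamoxifen 100 uM = 100%. AC50, Hill fit.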

[6] = Cellular Toxicity (caspase-3) SK-N-SH (AID 661);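 note: 0% = DMSO basal and 100% = 10 µM staurosporine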
How it was run: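 Human neuroblastoma SK-N-SH, 1500 cells/well, 5 hr pre-incubation, then compound 16 hr, 37 °C. Caspase-Glo 3/7 reagent, 1 hr RT, luminescence. Norm. to DMSO/10 uM staurosporine; Hill-fit AC50.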

[7] = Cellular Toxicity (caspase-3) N2a (AID 665);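 note: compound exposure lasted 16 h at 37 °C before readout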
How it was run: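 N2a cells, 1500/well, 5 h settle at 37 °C; cpd 16 h, 37 °C; Caspase-Glo 3/7, 1 h RT; luminescence. Norm: DMSO = 0, 10 uM staurosporine = 100%. AC50, Hill fit.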

[8] = Cellular Toxicity (caspase-3) NIH 3T3 (AID 666);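 note: 0% = DMSO basal and 100% = 100 µM tamoxifen stimulation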
How it was run: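 Luminescence from aminoluciferin released by caspase-3/7 cleavage of a peptide substrate served as read-out. Mouse fibroblast NIH 3T3 cells were exposed to compounds over a concentration range for 16 hours, and AC50 values came from standard Hill modelling.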

[9] = Cellular Toxicity (caspase-3) Renal Proximal Tubule (AID 667);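 note: cells exposed to compound for 16 hours at 37 °C before detection; 0% = DMSO basal and 100% = 10 µM staurosporine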
How it was run: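 Caspase-Glo 3/7 read-out, rat primary kidney proximal tubule cells. Compound exposure 16 h, 37 °C; detection after 1 h at RT. Activity scaled to DMSO and 10 uM staurosporine.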

[10] = Cell Viability - LYMP2-001 (AID 921);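 note: series mostly up to about 92 µM; cells exposed to compound for 24 h at 37 °C; 0% = DMSO only and full inhibition = tetraoctylammonium bromide control wells; nearly all actives have a fitted effect of over 70% in size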
How it was run: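 A lymphoblastoid cell line of human origin was treated with library compounds across a concentration series for 24 hours, and viable cell number was estimated from ATP-driven luciferase light output. Hill modeling gave AC50.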

[11] = MultiTox-Fluor Cytotoxicity Assay - LYMP1-001 - Dead Cells (AID 946);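 note: 0% = DMSO and 100% = tetraoctylammonium bromide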
How it was run: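 In this qHTS, 15 uM tetraoctylammonium bromide defined 100% and DMSO defined basal activity. Lymphoblastoid cells (LYMP1-001, 2500 per well) received compound for 16 hr at 37 C before a fluorogenic dead-cell substrate readout at 485/520 nm.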

[12] = MultiTox-Fluor Cytotoxicity Assay - LYMP1-001 - Live Cells (AID 947);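 note: 0% = DMSO only and full inhibition = tetraoctylammonium bromide control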
[13] = MultiTox-Fluor Cytotoxicity Assay - LYMP1-002 - Live Cells (AID 955); note: % is set by controls: 0 for no effect and ±100 for the full control effect
How it was run: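 Read-out is live-cell protease activity (cell-permeant GF-AFC substrate, fluorescence Ex/Em=405/510), where a decrease indicates acute toxicity. Human lymphoblastoid cells were treated 16 hours at 37 C in a concentration series, and AC50 values came from standard Hill modelling.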

[14] = qHTS assay for small molecule activators of the p53 signaling pathway (AID 651743; active = well fitted activation curve with a large enough effect in the signal ratio, not every such curve was filed as active; the % refers to the signal ratio; note: series mostly up to about 92 µM; % of control where 0% means no effect); details: HCT-116 p53RE-bla, beta-lactamase FRET ratio, 16 h; activation: stronger effect = higher value
How it was run: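 p53RE-bla HCT-116 cells carrying a beta-lactamase reporter under p53 response elements were exposed to compounds for 16 hours at 37 C. Reporter activity read as fluorescence after 2 hours at room temperature with LiveBLAzer B/G FRET substrate.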

[15] = qHTS assay for small molecule activators of the nuclear factor-kappa B (NF-kB) signaling pathway (AID 651749; active = well fitted activation curve with a large enough effect in the signal ratio; the % refers to the signal ratio; note: series mostly up to about 77 µM; % of control where 0% means no effect); details: NF-kB-bla ME-180 cells, beta-lactamase FRET ratio, 16 h; activation: stronger effect = higher value
How it was run: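 NF-kB-bla ME-180 cells carrying a beta-lactamase reporter under an NF-kB response element, 2,000 cells/well, exposed to compound for 16 hr at 37C; FRET-based beta-lactamase fluorescence read-out of pathway activation.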

[16] = molecular target: Tumor necrosis factor (Homo sapiens) (UniProt P01375); experiment: qHTS assay to identify small molecules that stimulate Tumor Necrosis Factor-alpha (TNF-alpha) secretion (AID 651757; active = well fitted curve in the direction sought with a large enough effect in the signal ratio; the % refers to the signal ratio; note: 0% is about no effect)
How it was run: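 Read-out is HTRF, a TR-FRET sandwich of cryptate- and XL665-labeled anti-TNF-alpha antibodies detecting cytokine secreted by THP-1 cells. Cells had been incubated with test compounds at 37 C for 17 hrs beforehand.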

[17] = qHTS assay for small molecule agonists of the antioxidant response element (ARE) signaling pathway measured by Nrf2-dependant transcriptional activity (AID 720636; active = well fitted curve in the direction sought with a large enough effect in the repeat runs; an effect the other way counts as inactive or inconclusive; note: potency is the fitted concentration of half-maximal effect)
How it was run: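 We exposed ARE-luc HepG2 cells, seeded in assay medium with 1% dialyzed FBS and allowed 6 hr to adhere, to test compounds overnight (16 hr, 37 C) before measuring luciferase with ONE-Glo.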

[18] = qHTS assay for small molecule antagonists of the retinoid-related orphan receptor gamma (ROR-gamma) signaling pathway - cell viability counter screen (AID 720652; active = well fitted curve in the direction sought with a large enough effect in the repeat runs; an effect the other way counts as inactive or inconclusive;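 note: series mostly up to about 92 µM; compound exposure lasted 16 hr before ATP read; % is set by controls: 0 for no effect and ±100 for the full control effect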)
How it was run: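 Luminescence from CellTiter-Glo after 30 min at room temperature reported cellular ATP as the cytotoxicity measure. Cells were the CHO reporter line with doxycycline-induced ROR-gamma expression, exposed to compound for 16 hr at 37 C.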

[19] = molecular target: Nuclear receptor subfamily 1 group I member 2 (Rattus norvegicus) (UniProt Q9R1A7); experiment: qHTS assay for small molecule activators of the rat pregnane X receptor (rPXR) signaling pathway (AID 651751; call rule not given here; note: 0% is about no effect); details: rPXR reporter cells, luciferase (One-Glo), 24 h
[20] = qHTS assay for small molecule activators of the human pregnane X receptor (PXR) signaling pathway (AID 720659; call rule not given here; note: 0% is about no effect)

Nuclear receptor subfamily 1 group I member 2 (Rattus norvegicus), sequence (Q9R1A7 whole entry, looked up): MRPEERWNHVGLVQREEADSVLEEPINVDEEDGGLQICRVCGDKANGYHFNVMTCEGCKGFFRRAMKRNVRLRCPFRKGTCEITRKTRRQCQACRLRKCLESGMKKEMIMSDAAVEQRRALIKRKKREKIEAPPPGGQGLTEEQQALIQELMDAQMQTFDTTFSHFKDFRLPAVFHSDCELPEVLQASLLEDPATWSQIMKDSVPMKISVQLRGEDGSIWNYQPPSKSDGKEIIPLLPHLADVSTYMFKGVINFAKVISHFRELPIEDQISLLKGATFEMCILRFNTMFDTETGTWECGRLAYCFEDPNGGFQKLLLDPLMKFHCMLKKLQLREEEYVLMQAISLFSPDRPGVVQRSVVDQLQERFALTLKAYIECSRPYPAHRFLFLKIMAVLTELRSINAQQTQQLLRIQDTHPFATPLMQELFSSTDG
Tumor necrosis factor (Homo sapiens), sequence (P01375 whole entry, looked up): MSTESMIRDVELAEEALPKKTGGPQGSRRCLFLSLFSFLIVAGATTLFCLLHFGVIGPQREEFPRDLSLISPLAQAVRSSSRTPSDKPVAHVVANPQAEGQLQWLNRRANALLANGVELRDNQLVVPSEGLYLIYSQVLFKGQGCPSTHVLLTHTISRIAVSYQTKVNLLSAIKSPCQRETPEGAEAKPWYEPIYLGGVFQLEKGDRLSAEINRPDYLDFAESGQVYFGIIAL

CC(C)(c1ccc(OCC2CO2)cc1)c1ccc(OCC2CO2)cc1 (stereo not given)
inactive: outcome [1] | outcome [2] | outcome [3] | outcome [4] | outcome [5] | outcome [6] | outcome [7] | outcome [8] | outcome [9] | outcome [10] | Potency [11] | outcome [12] | outcome [13] | activation [14] 1.86% and -8.3% | activation [15] -1.34% and -1.67% | outcome [16] | outcome [18] | max response [19] -1.73% and 0.566% | outcome [20]
active: Potency [17] 66.8 µM
